PubChem BioAssay (EPA / NIEHS)
Activity calls are given as the source filed them. The calls were made as follows: active = hit-call score of the fitted dose curve at least 0.9, where 1 is the maximum; inactive = score below 0.9.

target: Cytochrome P450 2C18 (Homo sapiens) (UniProt P33260); assay: NVS_ADME_hCYP2C18: NovaScreen (NVS) CYP450-related Enzyme Activity (ADME) Assay for human CYP2C18 (AID 2283103)
Description: NVS_ADME_hCYP2C18 is a biochemical, single-readout assay that uses extracted gene-proteins in a cell-free assay. Measurements were taken 0.5 hour after chemical dosing in a 96-well plate.NVS_ADME_hCYP2C18 is one of one assay component(s) measured or calculated from the NVS_ADME_hCYP2C18 assay. It is designed to make measurements of enzyme activity, a form of enzyme reporter, as detected with fluorescence intensity signals by Fluorescence technology.Data from the assay component NVS_ADME_hCYP2C18 was analyzed into 1 assay endpoint. This assay endpoint, NVS_ADME_hCYP2C18, was analyzed in the positive analysis fitting direction relative to Acetonitrile as the negative control and baseline of activity. Using a type of enzyme reporter, loss-of-signal activity can be used to understand changes in the enzymatic activity as they relate to the gene CYP2C18. Furthermore, this assay endpoint can be referred to as a primary readout, because this assay has produced multiple assay endpoints where this one serves a enzymatic activity function. To generalize the intended target to other relatable targets, this assay endpoint is annotated to the cyp intended target family, where the subfamily is xenobiotic metabolism.
Binding assays used specific radioligands (tritiated, iodinated) with non-radioactive competitive displacement ligands in agonist or antagonist protocols (as indicated) and various reference compounds and inhibitors to titrate specific binding to receptors and transporters. Most enzyme assays (CYPs, kinases, phosphatases, proteases, HDACs) used recombinant protein and specific substrates (fluorescence mostly, some colorimetric and radioactive) and inhibitors, followed by a biochemical separation of substrate and product. All assays for the biochemical HTS were initially run in duplicate at a single concentration (10 uM for CYP450 assays and 25 uM for all others). Assay-chemical combinations meeting a pre-defined threshold (e.g., 30% inhibition and other criteria defined below) were then run in singleton concentration-response format with maximum concentration of 20 uM for CYPs and 50 uM for all others. Each assay was run with positive and negative controls, and concurrent controls on every plate. The follow-up (secondary) screen tested active chemical-pairs in concentration series, as well as a few additional assays not tested in the primary screen, some selected negative inactives, and several cases re-run in the concentration series for confirmatory purposes.

Chain of Cytochrome P450 2C18 (Homo sapiens) (P33260 whole entry, looked up): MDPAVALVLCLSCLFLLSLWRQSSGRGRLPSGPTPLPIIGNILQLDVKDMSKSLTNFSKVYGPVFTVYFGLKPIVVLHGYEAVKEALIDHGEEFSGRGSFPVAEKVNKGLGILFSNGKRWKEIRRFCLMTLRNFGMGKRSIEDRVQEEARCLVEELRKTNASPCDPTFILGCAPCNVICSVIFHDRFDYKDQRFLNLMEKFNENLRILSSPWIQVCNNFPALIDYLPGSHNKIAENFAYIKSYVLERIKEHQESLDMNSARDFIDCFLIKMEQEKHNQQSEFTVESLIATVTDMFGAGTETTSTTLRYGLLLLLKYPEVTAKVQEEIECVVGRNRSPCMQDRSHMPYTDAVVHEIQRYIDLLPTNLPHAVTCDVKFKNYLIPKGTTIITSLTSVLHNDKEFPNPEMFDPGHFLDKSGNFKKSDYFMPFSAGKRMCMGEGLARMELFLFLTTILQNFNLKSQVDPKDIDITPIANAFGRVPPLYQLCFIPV

SMILES	AC50	outcome
CCOP(=O)(OCC)Oc1nc(Cl)c(Cl)cc1Cl	6.11 µM (active)	–
CC(C)Oc1cccc(NC(=O)c2ccccc2C(F)(F)F)c1	2.66 µM (active)	–
CCCCOCN(C(=O)CCl)c1c(CC)cccc1CC	6.71 µM (active)	–
CCCCC(C#N)(Cn1cncn1)c1ccc(Cl)cc1 (configuration not stated)	2.25 µM (active)	–
CCOc1cc(C(C)(C)C)ccc1C1COC(c2c(F)cccc2F)=N1 (configuration not stated)	–	inactive
COP(=S)(OC)Oc1ccc([N+](=O)[O-])c(C)c1	2.31 µM (active)	–
COC(=O)c1c(C(F)F)nc(C(F)(F)F)c(C2=NCCS2)c1CC(C)C	1.88 µM (active)	–
COc1ccc(-c2ccccc2)cc1NNC(=O)OC(C)C	0.684 µM (active)	–
CC(C)N1C(=O)N(c2ccccc2)CSC1=NC(C)(C)C	8.79 µM (active)	–
CCCCC(O)(Cn1cncn1)c1ccc(Cl)cc1Cl (configuration not stated)	1.59 µM (active)	–
CCN(CC)C(=O)C(C)Oc1cccc2ccccc12 (configuration not stated)	10.8 µM (active)	–
CCNP(=S)(OC)O/C(C)=C/C(=O)OC(C)C (configuration not stated)	2.63 µM (active)	–
COP(=S)(OC)SCn1nnc2ccccc2c1=O	1.93 µM (active)	–
CO/N=C(/C1=NOCCO1)c1ccccc1Oc1ncnc(Oc2ccccc2Cl)c1F	0.933 µM (active)	–
CC(C)NC(=O)N1CC(=O)N(c2cc(Cl)cc(Cl)c2)C1=O	–	inactive
CC(C)(C)C(=O)C(Oc1ccc(Cl)cc1)n1cncn1 (configuration not stated)	8.28 µM (active)	–
CC1(C)CCC(=Cc2ccc(Cl)cc2)C1(O)Cn1cncn1 (configuration not stated)	2.03 µM (active)	–
